Drawing on PubChem BioAssay AID1259349 (Broad Institute, 2017), this text covers z-score for 5 compounds.

The structures appear in SMILES notation. The whole screen tested about 17,000 compounds, of which about 1,100 (6.5%) were called active. The full list was thinned out, with actives kept by preference. Unmarked numbers belong to inactive results.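 Rule for the calls: active = z-score of -3 or lower, meaning strong loss of probe binding signal; inactive = the rest.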

The target of the test is Insulin-degrading enzyme (Homo sapiens) (UniProt P14735). As to the kind of experiment: displacers of FL-6b probe from IDE – biochemical, fluorescence anisotropy, probe displacement, primary screen (AID 1259349).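 Note: His-tagged human IDE residues 42-1019 made in E. coli with 30 nM FL-6b probe.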 The settings on record: purified IDE, FL-6b probe fluorescence polarization; at 20 µM; stronger effect = lower value. (In general: Polarisation of emitted light reports the rotation of a fluorescent probe.)
Sequence of Insulin-degrading enzyme (Homo sapiens) (P14735 42-1019 limits assumed): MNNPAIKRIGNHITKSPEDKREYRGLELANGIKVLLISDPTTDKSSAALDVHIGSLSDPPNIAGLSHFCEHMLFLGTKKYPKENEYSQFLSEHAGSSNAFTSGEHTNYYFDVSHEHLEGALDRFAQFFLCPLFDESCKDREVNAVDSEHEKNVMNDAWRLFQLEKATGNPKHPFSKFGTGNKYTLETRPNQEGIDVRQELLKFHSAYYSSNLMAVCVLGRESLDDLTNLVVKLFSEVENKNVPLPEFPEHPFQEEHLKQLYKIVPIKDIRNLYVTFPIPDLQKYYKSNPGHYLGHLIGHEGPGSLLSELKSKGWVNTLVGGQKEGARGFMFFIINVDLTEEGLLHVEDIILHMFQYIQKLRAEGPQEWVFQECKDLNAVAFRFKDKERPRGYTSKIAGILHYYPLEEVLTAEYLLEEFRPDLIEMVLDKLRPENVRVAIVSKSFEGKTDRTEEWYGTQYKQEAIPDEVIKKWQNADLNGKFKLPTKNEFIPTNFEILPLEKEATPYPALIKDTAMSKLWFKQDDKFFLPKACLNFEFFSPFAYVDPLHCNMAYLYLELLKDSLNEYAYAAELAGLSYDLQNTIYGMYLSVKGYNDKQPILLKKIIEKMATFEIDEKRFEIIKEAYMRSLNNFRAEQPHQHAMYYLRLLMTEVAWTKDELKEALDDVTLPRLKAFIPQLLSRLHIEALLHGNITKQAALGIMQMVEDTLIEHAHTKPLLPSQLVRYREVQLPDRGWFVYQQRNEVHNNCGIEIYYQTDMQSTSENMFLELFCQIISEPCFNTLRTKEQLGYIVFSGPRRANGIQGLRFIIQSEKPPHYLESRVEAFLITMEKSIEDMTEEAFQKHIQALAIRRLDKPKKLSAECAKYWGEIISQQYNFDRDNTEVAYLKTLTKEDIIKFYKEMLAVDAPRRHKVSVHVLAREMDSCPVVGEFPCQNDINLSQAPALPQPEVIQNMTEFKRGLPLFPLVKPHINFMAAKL
Take `O=C(Cc1ccccn1)N1CCCCN2[C@@H](CO)[C@@H](c3ccc(C#Cc4ccccc4)cc3)[C@@H]2C1`: the z-score is -6.91 (active).

As to `O=C(Cc1ccccc1)N1CCCCN2[C@H](CO)[C@H](c3ccc(C#Cc4ccccc4)cc3)[C@H]2C1`, the z-score was -1.93.

With `O=C(Cc1ccccn1)N1CCCCN2[C@H](C1)[C@H](c1ccc(-c3ccccc3F)cc1)[C@@H]2CO`, the z-score was -1.94.

Take `O=C(Cc1ccncc1)N1CCCCN2[C@@H](CO)[C@H](c3ccc(C#CC4(O)CCCC4)cc3)[C@@H]2C1`: the z-score is 1.31.

As to `COC(=O)[C@@H]1[C@@H](CO)[C@@H]2Cn3c(ccc(-c4cccc(C(=O)N(C)C)c4)c3=O)[C@H]1N2C(=O)NC(C)C`, the z-score is -0.64.
